Assay [1] is described as follows: cAMP Responsive Elements (CRE) small molecule antagonists, cell-based qHTS assay: qHTS cell viability counter screen (AID 2060913). Further: nearly all actives have a fitted effect of over 40% in size. In short, it runs like this: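 Viability of NKH477-stimulated (0.25 uM final) CRE-bla HEK293T cells is measured by CellTiter-Glo luminescence following 3 hrs compound exposure at 37 C.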
Assay [2] can be described thus: cAMP Responsive Elements (CRE) small molecule agonists, cell-based qHTS assay: qHTS cell viability counter screen (AID 2060914).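 Further: viability read after 3 h of compound exposure; nearly all actives have a fitted effect of over 50% in size.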 In short, it runs like this: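 CRE-bla HEK 293T cells, plated 18 h at 37 °C, were exposed to compounds for 3 h at 37 °C/5% CO2. Viability was then measured in the same wells by CellTiter-Glo luminescence after 30 min at room temperature.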
For orientation: qHTS replaces the single test concentration by a dilution series.

Records with an inconclusive call do not appear. Values without a mark were called inactive. Calls of active or inactive are those of the source. The call rests on the fitted dose curve; in most records, active means well fitted cell-killing curve with a large enough effect in the repeat runs; inconclusive means weak or mixed curves, or effect the other way; inactive means flat fitted curve, though single readings scatter.
On the % scale 0 is the no-effect control and ±100 the full control effect; potency means the concentration at half of the fitted maximal effect.

As to `Cc1ccc(N=C=O)cc1N=C=O`, the Potency entry in assay [1] and in assay [2] was “inactive” each time.
For `COc1ncc(F)c2nc(S(=O)(=O)Nc3c(F)cccc3F)nn12`, the Potency result in assay [1] and in assay [2] was “inactive” in each case.
Consider `CCc1cccc(C)c1N(C(=O)CCl)[C@@H](C)COC`, for which the Potency entry in assay [1] and in assay [2] was “inactive” each time.
As for `BrC(Br)Br`, the Potency entry in assay [1] and in assay [2] was “inactive” throughout.
With `C=CC(Cl)CCl` (stereo not given), the Potency result in assay [1] and in assay [2] was “inactive” in each case.
As to `O=C(CBr)OCc1ccccc1`, the Potency result in assay [1] and in assay [2] was “inactive” in each case.
For the compound `CCCCOP(=O)(O)OCCCC`, the Potency entry in assay [1] and in assay [2] was “inactive” each time.
Turning to `N#Cc1ccc(O)cc1`, the Potency entry in assay [1] and in assay [2] was “inactive” in each case.
Regarding `COc1cc(OC)nc(Sc2cccc(Cl)c2C(=O)O)n1`, the Potency result in assay [1] and in assay [2] was “inactive” each time.
On to `CCOC1Oc2ccc(OS(C)(=O)=O)cc2C1(C)C` (stereo not given), for which the Potency entry in assay [1] and in assay [2] was “inactive” throughout.
For `COC(=O)/C=C(\C)OP(=O)(OC)OC`, the Potency result in assay [1] and in assay [2] was “inactive” throughout.
As to `CCS(=O)(=O)CCSP(=O)(OC)OC`, the Potency result in assay [1] and in assay [2] was “inactive” each time.
In the case of `O=C1c2ccccc2C(=O)c2ccccc21`, the viability change, negative = cytotoxic in assay [1] is 7.37% [at 18.9 µM]. The activity change, negative = cytotoxicity in assay [2] is 0.739% [at 18.9 µM].
On to `CCBr`, for which the Potency result in assay [1] and in assay [2] was “inactive” in each case.
Turning to `Oc1ccccc1Br`, the Potency entry in assay [1] and in assay [2] was “inactive” in each case.
For `Cc1cccc(C)c1NC(=O)CN1CCCC1=O`, the Potency entry in assay [1] and in assay [2] was “inactive” each time.
Consider `Oc1cccc(Cl)c1`, for which the Potency result in assay [1] and in assay [2] was “inactive” throughout.
In the case of `CC1=C(C(=O)Nc2ccccc2)SCCO1`, the Potency result in assay [1] and in assay [2] was “inactive” in each case.
For `c1ccc2cc3c(cc2c1)-c1cccc2cccc-3c12`, the Potency entry in assay [1] and in assay [2] was “inactive” each time.
Take `CCOC(=S)S`: the Potency result in assay [1] and in assay [2] was “inactive” each time.
Take `OCCCCO`: the Potency entry in assay [1] and in assay [2] was “inactive” in each case.
Consider `C[C@]12Cc3cn[nH]c3C[C@@H]1CC[C@@H]1[C@@H]2CC[C@@]2(C)[C@H]1CC[C@]2(C)O`, for which the Potency entry in assay [1] and in assay [2] was “inactive” in each case.
With `C[N+](C)(C)Cc1ccccc1`, the Potency entry in assay [1] and in assay [2] was “inactive” each time.
For the compound `CC(C)NC(C)C`, the Potency entry in assay [1] and in assay [2] was “inactive” each time.
Take `CNC(=O)Oc1ccccc1OC(C)C`: the Potency result in assay [1] and in assay [2] was “inactive” in each case.
As to `CCCOC(=O)c1ccccc1C(=O)OCCC`, the Potency result in assay [1] and in assay [2] was “inactive” in each case.
As to `C[C@]12CC[C@H]3[C@@H](CC=C4C[C@@H](O)CC[C@@]43C)[C@@H]1CC[C@@H]2O`, the Potency entry in assay [1] and in assay [2] was “inactive” in each case.
As for `Cc1cccc(N)c1`, the Potency entry in assay [1] and in assay [2] was “inactive” throughout.
Consider `COC(=O)N(C(=O)N1CO[C@@]2(C(=O)OC)Cc3cc(Cl)ccc3C2=N1)c1ccc(OC(F)(F)F)cc1`, for which the Potency result in assay [1] and in assay [2] was “inactive” each time.
In the case of `COC1=CC(=O)O[C@@H](CCc2ccccc2)C1`, the Potency entry in assay [1] and in assay [2] was “inactive” each time.
As for `CC(C)OC(=O)Cc1ccccc1`, the Potency entry in assay [1] and in assay [2] was “inactive” each time.
On to `Cc1ccc(Cl)c(O)c1`, for which the Potency entry in assay [1] and in assay [2] was “inactive” each time.
Take `N#Cc1ccc(N(CC(N)=O)CC(F)(F)F)cc1C(F)(F)F`: the Potency result in assay [1] and in assay [2] was “inactive” throughout.
For the compound `[CH3][Hg][Cl]`, the Potency entry in assay [1] and in assay [2] was “inactive” each time.
In the case of `O=C(N[C@H]1CN2CCC1CC2)c1cc2ccoc2cn1`, the Potency entry in assay [1] and in assay [2] was “inactive” in each case.
Take `NCCCNCCCN`: the Potency entry in assay [1] and in assay [2] was “inactive” each time.
`Nc1ccc(Cc2ccc(N)cc2)cc1`: the Potency entry in assay [1] and in assay [2] was “inactive” each time.
Take `CCCCCON=O`: the Potency result in assay [1] and in assay [2] was “inactive” in each case.
For `CCCCCCCCCCCCN(C)C`, the Potency entry in assay [1] and in assay [2] was “inactive” each time.
Take `NC(=O)CN1CCCC1=O`: the Potency result in assay [1] and in assay [2] was “inactive” in each case.
With `CC(C)CC(C)N` (stereo not given), the Potency entry in assay [1] and in assay [2] was “inactive” each time.
With `CCCSC(=O)Cl`, the Potency entry in assay [1] and in assay [2] was “inactive” each time.
`Clc1nc(Cl)nc(Nc2ccccc2Cl)n1`: the Potency entry in assay [1] and in assay [2] was “inactive” in each case.
Take `CCCCCCCCCCCCCCCCCCn1cc[n+](C)c1`: the Potency is 27.1 µM (active) in assay [1] and 30.5 µM (active) in assay [2].
With `CCCCCCCCCCOC(=O)c1ccccc1C(=O)OCCCCCCCCCC`, the Potency entry in assay [1] and in assay [2] was “inactive” each time.
As for `C[N+](C)(C)CC(=O)[O-]`, the Potency result in assay [1] and in assay [2] was “inactive” in each case.
Turning to `CCC1(c2ccccc2)CCC(=O)NC1=O` (stereo not given), the Potency entry in assay [1] and in assay [2] was “inactive” each time.
With `O=[N+]([O-])c1ccc(Nc2ccccc2)cc1`, the Potency result in assay [1] and in assay [2] was “inactive” throughout.
With `O=c1[nH]c2cc(Cl)ccc2n1C1CCNCC1`, the Potency result in assay [1] and in assay [2] was “inactive” throughout.
On to `O=[N+]([O-])C(Br)Br`, for which the Potency result in assay [1] and in assay [2] was “inactive” each time.
For `Nc1ccc(Br)cc1`, the Potency result in assay [1] and in assay [2] was “inactive” each time.
In the case of `COc1nc(NC(C)C)nc(NC(C)C)n1`, the Potency entry in assay [1] and in assay [2] was “inactive” each time.
As to `CCOC(=O)C(SP(=S)(OC)OC)c1ccccc1` (stereo not given), the Potency result in assay [1] and in assay [2] was “inactive” throughout.
On to `CC(C)(c1ccccc1)c1cc(-n2nc3ccccc3n2)c(O)c(C(C)(C)c2ccccc2)c1`, for which the Potency entry in assay [1] and in assay [2] was “inactive” each time.
Turning to `O=C(CCl)CCl`, the Potency result in assay [1] and in assay [2] was “inactive” throughout.
Consider `CCOC(=O)C(Cl)Cc1cc(-n2nc(C)n(C(F)F)c2=O)c(F)cc1Cl` (stereo not given), for which the Potency result in assay [1] and in assay [2] was “inactive” in each case.
For the compound `Nc1ccncc1`, the Potency entry in assay [1] and in assay [2] was “inactive” in each case.
With `CCCCCCC1CCOC1=O` (stereo not given), the Potency entry in assay [1] and in assay [2] was “inactive” each time.
Consider `FC(Cl)(Cl)C(F)(Cl)Cl`, for which the Potency entry in assay [1] and in assay [2] was “inactive” in each case.
Turning to `COc1cccc([C@@]2(O)CCCC[C@@H]2CN(C)C)c1`, the Potency result in assay [1] and in assay [2] was “inactive” in each case.

Source of the values: PubChem BioAssay (Tox21).
